The text below walks through data of PubChem BioAssay.

Structures are written as SMILES. The source made the active and inactive calls. Unless noted, the rule behind the calls is not given here.

Test [1] can be described thus: anti-His antibody binders, primary screen, artefact control for SMM control protein annotation, biochemical, small-molecule microarray, 635 nm fluorescence (AID 1128).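 Note: score merges feature fluorescence with signal-to-noise for each printed compound spot.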 To be noted: anti-His Alexa647 antibody binding, higher = more signal.
In test [2] the test system is Human papillomavirus type 1a E7 protein (residues 1-88). Kind of test: HPV1a E7 small-molecule binders, primary screen, biochemical, small-molecule microarray, residues 1-88, 635 nm (AID 1129). To be noted: small-molecule microarray binding, fluorescence 635 nm; higher = more signal.
In test [3] the target is Focal adhesion kinase 1 (Homo sapiens) (UniProt Q05397). Kind of test: small-molecule microarray binders of FAK, primary screen, biochemical, 635/667 nm fluorescence, BSA, DTT (AID 1130).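 Note: composite of spot emission at 667 nm and signal to noise over triplicate slides.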 The following applies: PTK2 binding, 635 nm fluorescence, higher = more signal.
For test [4], the system named is Fibrinogen (Alexa647-labelled). Kind of test: fibrinogen binders on compound microarrays, profiling panel, artefact control for SMM control-protein annotation, biochemical, small-molecule microarray, 635/667 nm fluorescence (AID 1131).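 Note: z-score merges 667 nm fluorescence with per-spot signal-to-noise over triplicate slides.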 The following applies: fibrinogen-A647 binding fluorescence, higher = more signal.
For test [5], the target named is Follistatin (Homo sapiens) (UniProt P19883). The test is described as follows: follistatin binders on small-molecule microarrays, primary screen, biochemical, small-molecule microarray, 635/667 nm fluorescence (AID 1132). The following applies: FST binding, 635 nm fluorescence, higher = more signal.
The target in test [6] is Fibroblast growth factor 2 (Homo sapiens) (UniProt P09038). Kind of test: FGF2 binders on small-molecule microarrays, primary screen, biochemical, small-molecule microarray, 635/667 nm fluorescence (AID 1133). To be noted: small-molecule microarray binding, FGF2, fluorescence 635/667; higher = more signal.
The nature of test [7]: mitochondrial membrane potential change in A549 cells, profiling panel, cell-based, JC-1 fluorescence, basal, 24 h, 100 nL (AID 1138).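 Note: A549 lung adenocarcinoma cells under basal conditions with no added stimulus; test concentration not given here.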 To be noted: higher = more signal.
The subject of another test is Lefty1. The test is described as follows: Lefty1 binders on small-molecule microarrays, primary screen, biochemical, small-molecule microarray, 635/667 nm fluorescence (AID 1139). To be noted: small-molecule microarray binding, fluorescence 635/667; higher = more signal.
In test [8] the test system is wheat germ agglutinin (Triticum aestivum), Alexa647-labelled. Kind of test: wheat germ agglutinin binders on compound microarrays, profiling panel, artefact control for SMM control-protein annotation, biochemical, small-molecule microarray, 635/667 nm fluorescence (AID 1140).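 Note: score merges 667 nm feature emission with signal to noise over triplicate slides.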 The following applies: WGA-A647 binding, 635 nm fluorescence, higher = more signal.
Test [9] concerns the target Luciferin 4-monooxygenase (Photinus pyralis) (UniProt P08659). The test is described as follows: firefly luciferase enzyme inhibitors, primary screen, biochemical, luminescence, purified enzyme, 2006 set (AID 1141).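 Note: cell-free assay with purified firefly luciferase at 100 ng per well in PBS; test concentration not given here.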 To be noted: SteadyGlo luminescence, 30 min, higher = more signal, called active from +8 up or from −8 down.
For test [10], the system named is Wnt5a (protein binding on small-molecule microarray). The test is described as follows: Wnt5a binders on small-molecule microarray, primary screen, biophysical, 635/667 nm fluorescence (AID 1142).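 Note: fluorescence read at 667 nm with signal to noise per printed feature.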 The following applies: 635 nm fluorescence, higher = more signal.
Test [11] is described as follows: cell viability in Huh7 cells, primary screen, cytotoxicity control for HCV replication inhibitor project, CellTiter-Glo luminescence, basal, 48 h (AID 1143).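 Note: Huh7 hepatoma cells carrying a hepatitis C replication reporter with no stimulus; test concentration not given here.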 To be noted: Huh7 HCV replicon, higher = more signal, called active from +8 up or from −8 down.
Test [12] is described as follows: P. aeruginosa biofilm formation inhibitors, primary screen, PAO1 strain, BacTiter-Glo luminescence, LB-PBS (AID 1144). The following applies: 12 h, higher = more signal.
A short description of test [13]: CREB reporter modulators without forskolin, primary screen, cell-based, PC12, CRE-LacZ reporter, unstimulated (AID 1145). To be noted: no forskolin, luminescence, 4.5 h, higher = more signal, called active from +8 up or from −8 down.
A short description of test [14]: CREB reporter modulators under forskolin, primary screen, cell-based, PC12, CRE-LacZ reporter, forskolin-stimulated (AID 1146).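 Note: PC12 cells with 6xCRE LacZ reporter stimulated by forskolin 10 µM; beta-galactosidase reporter signal reflecting CREB driven transcription.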 To be noted: luminescence, 4.5 h, higher = more signal, called active from +8 up or from −8 down.
The target in test [15] is Streptavidin (Streptomyces avidinii) (UniProt P22629). Kind of test: streptavidin binders on small-molecule microarray, primary screen, artefact control for SMM compound annotation, biophysical, 635/667 nm fluorescence (AID 1147).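 Note: signal reflects streptavidin binding to arrayed compounds as a control protein.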 To be noted: streptavidin binding, higher = more signal.
The nature of test [16]: small-molecule binders of probe aInhba, primary screen, biochemical, small-molecule microarray, 635/667 nm fluorescence (AID 1148).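 Note: score merges 667nm spot fluorescence with signal-to-noise for antibody binding to printed compounds.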 To be noted: higher = more signal.
Test [17] has as its target Torsin-1A (Homo sapiens) (UniProt O14656). The test is described as follows: torsin A binders from cell lysate, primary screen, small-molecule microarray, wild-type, 635/667 nm (AID 1149). The following applies: COS7 hTOR1A-WT lysate, 635 nm fluorescence, higher = more signal.
For test [18] the target is unchanged. Kind of test: small-molecule binders of mutant TOR1A in lysate, primary screen, cell lysate, small-molecule microarray, COS7 lysate, 635/667 nm fluorescence (AID 1150).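 Note: score pools 667 nm emission and signal to noise measuring lysate protein binding.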 The following applies: COS7 hTOR1A mutant lysate, 635 nm fluorescence, higher = more signal.
Test [19] concerns Sonic hedgehog protein (Shh). Kind of test: small-molecule binders of Shh protein, primary screen, biochemical, small-molecule microarray, 635/667 nm fluorescence (AID 1151).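 Note: Shh protein binding to compounds spotted on small-molecule microarray slides; score combines spot fluorescence intensity with signal-to-noise across triplicate slides.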 The following applies: small-molecule microarray binding, 635 nm fluorescence; higher = more signal.

Torsin-1A (Homo sapiens), sequence (O14656 whole entry, looked up): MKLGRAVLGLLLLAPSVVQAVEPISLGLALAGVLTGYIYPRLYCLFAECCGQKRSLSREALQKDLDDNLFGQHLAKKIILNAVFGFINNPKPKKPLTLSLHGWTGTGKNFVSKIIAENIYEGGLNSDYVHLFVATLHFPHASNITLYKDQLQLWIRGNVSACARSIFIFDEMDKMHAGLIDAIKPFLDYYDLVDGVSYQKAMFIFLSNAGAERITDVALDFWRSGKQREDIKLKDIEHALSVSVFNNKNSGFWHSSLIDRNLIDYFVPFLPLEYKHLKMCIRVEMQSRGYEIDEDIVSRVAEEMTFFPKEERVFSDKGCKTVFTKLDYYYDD
Luciferin 4-monooxygenase (Photinus pyralis), sequence (P08659 whole entry, looked up): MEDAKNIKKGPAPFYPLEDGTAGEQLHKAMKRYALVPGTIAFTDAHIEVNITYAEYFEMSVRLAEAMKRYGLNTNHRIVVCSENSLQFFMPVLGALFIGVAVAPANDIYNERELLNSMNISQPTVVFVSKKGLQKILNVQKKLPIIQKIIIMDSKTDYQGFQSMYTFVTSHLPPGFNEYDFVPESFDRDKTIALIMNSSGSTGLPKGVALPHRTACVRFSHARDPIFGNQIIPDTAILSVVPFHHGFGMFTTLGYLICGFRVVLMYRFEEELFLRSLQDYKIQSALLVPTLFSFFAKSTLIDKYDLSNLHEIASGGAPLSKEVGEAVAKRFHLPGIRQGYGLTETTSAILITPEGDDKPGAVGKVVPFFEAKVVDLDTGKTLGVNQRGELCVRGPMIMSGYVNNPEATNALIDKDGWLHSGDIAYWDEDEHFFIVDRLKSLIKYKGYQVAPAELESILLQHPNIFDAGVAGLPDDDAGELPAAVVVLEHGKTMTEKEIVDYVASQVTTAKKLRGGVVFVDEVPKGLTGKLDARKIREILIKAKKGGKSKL
Streptavidin (Streptomyces avidinii), sequence (P22629 whole entry, looked up): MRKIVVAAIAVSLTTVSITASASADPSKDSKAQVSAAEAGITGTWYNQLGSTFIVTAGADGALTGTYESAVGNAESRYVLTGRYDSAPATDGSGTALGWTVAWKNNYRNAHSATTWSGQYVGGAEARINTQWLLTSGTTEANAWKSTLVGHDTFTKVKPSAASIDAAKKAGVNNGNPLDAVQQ
Fibroblast growth factor 2 (Homo sapiens), sequence (P09038 whole entry, looked up): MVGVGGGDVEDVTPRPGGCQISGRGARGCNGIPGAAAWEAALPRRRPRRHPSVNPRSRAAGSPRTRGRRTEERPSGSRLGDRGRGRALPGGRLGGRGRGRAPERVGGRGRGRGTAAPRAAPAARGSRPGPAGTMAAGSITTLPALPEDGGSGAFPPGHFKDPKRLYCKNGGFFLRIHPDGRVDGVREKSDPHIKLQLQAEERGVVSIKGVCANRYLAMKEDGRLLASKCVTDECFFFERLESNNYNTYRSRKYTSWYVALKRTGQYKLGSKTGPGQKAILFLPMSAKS
Follistatin (Homo sapiens), sequence (P19883 whole entry, looked up): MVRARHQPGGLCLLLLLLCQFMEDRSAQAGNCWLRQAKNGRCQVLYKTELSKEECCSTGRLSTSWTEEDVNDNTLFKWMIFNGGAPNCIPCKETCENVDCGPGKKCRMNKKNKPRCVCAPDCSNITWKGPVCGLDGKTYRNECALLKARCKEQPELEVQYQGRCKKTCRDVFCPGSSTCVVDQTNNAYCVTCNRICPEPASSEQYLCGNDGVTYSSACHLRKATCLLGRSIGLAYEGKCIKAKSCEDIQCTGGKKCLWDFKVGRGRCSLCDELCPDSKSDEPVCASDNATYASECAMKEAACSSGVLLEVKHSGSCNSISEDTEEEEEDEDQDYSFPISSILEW
Focal adhesion kinase 1 (Homo sapiens), sequence (Q05397 whole entry, looked up): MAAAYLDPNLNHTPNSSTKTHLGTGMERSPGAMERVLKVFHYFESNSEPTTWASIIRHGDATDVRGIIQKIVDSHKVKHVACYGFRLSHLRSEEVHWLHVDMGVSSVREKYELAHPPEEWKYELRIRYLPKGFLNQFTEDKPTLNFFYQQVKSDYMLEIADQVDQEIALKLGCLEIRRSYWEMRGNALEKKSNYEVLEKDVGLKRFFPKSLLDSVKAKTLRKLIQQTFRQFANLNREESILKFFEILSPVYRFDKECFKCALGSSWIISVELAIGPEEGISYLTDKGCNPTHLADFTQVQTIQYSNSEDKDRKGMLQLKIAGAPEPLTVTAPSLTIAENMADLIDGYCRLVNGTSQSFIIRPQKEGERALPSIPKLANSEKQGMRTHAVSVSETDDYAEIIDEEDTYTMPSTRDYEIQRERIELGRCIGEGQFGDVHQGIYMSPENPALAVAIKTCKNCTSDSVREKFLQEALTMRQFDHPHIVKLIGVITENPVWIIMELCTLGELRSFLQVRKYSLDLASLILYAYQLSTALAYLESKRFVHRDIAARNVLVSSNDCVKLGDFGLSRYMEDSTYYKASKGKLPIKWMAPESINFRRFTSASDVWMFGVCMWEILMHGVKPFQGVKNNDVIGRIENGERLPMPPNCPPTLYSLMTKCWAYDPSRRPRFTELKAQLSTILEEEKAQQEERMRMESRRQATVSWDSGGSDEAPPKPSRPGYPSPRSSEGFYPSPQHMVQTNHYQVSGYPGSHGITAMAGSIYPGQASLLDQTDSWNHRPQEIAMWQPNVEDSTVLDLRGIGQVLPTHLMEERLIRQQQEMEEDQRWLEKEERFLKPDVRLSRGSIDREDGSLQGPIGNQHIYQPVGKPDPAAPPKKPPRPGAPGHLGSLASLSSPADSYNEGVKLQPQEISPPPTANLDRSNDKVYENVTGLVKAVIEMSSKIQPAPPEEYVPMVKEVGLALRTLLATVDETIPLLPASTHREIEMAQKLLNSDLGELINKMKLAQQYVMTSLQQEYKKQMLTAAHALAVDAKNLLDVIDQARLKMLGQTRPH

In the case of `COCCCNC(=O)[C@@]1(Cc2ccccc2N=[N+]=[N-])N=C(c2ccc(OCCCO)cc2)O[C@H]1c1ccccc1CN=[N+]=[N-]`, the composite z-score turned out to be 2.71 in [1]; 1.23 in [2]; 1.06 in test [3]; 0.998 in [4]; 1.04 in test [5]; 0.969 in test [6]. For the same compound, the composite z-score with Lefty1 is -0.113; in test [8], 1.05; in test [10], 0.972; in test [15], 1.08; in [16] it was 0.246; in the test with Torsin-1A (Homo sapiens) [17] it was 0.554. Moreover, the composite z-score in the test with Torsin-1A (Homo sapiens) [18] was 0.752; in test [19], -0.265. Also, the z-score is 1.64 in [7]; -3.93 (inactive) in test [9]; -5.06 (inactive) in test [11]; -0.389 (inactive) in test [12]; 1.84 (inactive) in test [13]; -1.75 (inactive) in test [14].
With `Cc1cc(C)c(C(O)C2C=CC3C(=O)N(c4ccccc4)C(=O)C3N2Nc2ccccc2)c(C)c1` (stereo not given), the composite z-score is 2.11 in [1]; 1.22 in test [2]; 0.638 in [3]; 1.03 in test [4]; 0.784 in test [5]; 0.0968 in test [6]. The composite z-score in the test on Lefty1 amounted to 0.366; in [8], 1.43; in [10], 0.345; in [15], 1.55; in test [16] it was 0.117; with Torsin-1A (Homo sapiens) [17] it was 0.133. For the same compound, the composite z-score was found to be 0.329 with Torsin-1A (Homo sapiens) [18] and 0.234 in test [19]. Moreover, the z-score in test [7] is 0.384; in [9], -0.584 (inactive); in [11], 0.326 (inactive); in [12], -1.38 (inactive); in [13], -0.329 (inactive); in [14], 0.501 (inactive).
Consider `CC(C)C[C@@H]1NC(=O)[C@@]23C(=O)N[C@@H](Cc4ccccc4)C2[C@H](C)[C@@]2(C)O[C@H]2C3/C=C/C/C=C\CNC(=O)[C@@H]2CCCN2C1=O` (stereo not given in full), for which the composite z-score in [1] is 0.886; in test [2], -1.05; in [3], -0.0278; in test [4] it was -0.94; in test [5], 0.368; in test [6], 0.392. In addition, the composite z-score is 0.571 in the test with Lefty1; -0.299 in test [8]; -0.0917 in test [10]; -0.767 in [15]; 0.0051 in [16]; 0.249 with Torsin-1A (Homo sapiens) [17]. In addition, the composite z-score in the test with Torsin-1A (Homo sapiens) [18] came out at 0.0725; in test [19], 0.468. For the same compound, the z-score in test [7] is 0.579; in [9] it was 0.0046 (inactive); in test [11], -0.577 (inactive); in test [12], 0.595 (inactive); in test [13], 1.12 (inactive); in test [14], -0.2 (inactive).
Regarding `COC(=O)[C@H]1N=C(c2ccc(OCCCO)cc2)O[C@H]1c1ccccc1CN=[N+]=[N-]`, the composite z-score in [1] was 0.96; in test [2], -0.189; in [3], 0.605; in test [4], 0.825; in test [5] it was 0.107; in [6], -0.372. Besides, the composite z-score in the test with Lefty1 was -0.139; in test [8] it was 0.434; in test [10], -0.0973; in [15] it was -0.129; in [16], 0.11; with Torsin-1A (Homo sapiens) [17], -1.66. Moreover, the composite z-score is -0.8 with Torsin-1A (Homo sapiens) [18] and 0.166 in test [19]. Further, the z-score in test [7] was 0.758; in test [9], -8.1 (active); in test [11], -1.45 (inactive); in [12], 0.446 (inactive); in test [13], -0.23 (inactive); in [14], -0.785 (inactive).
With `C=C(COC)/C(=C/C[C@@H](OC(=O)c1ccncc1)c1cccc(OCCO)c1)c1cc(C(=O)OC)ccc1OC`, the composite z-score was 0.0301 in test [1]; 0.942 in test [2]; -0.0044 in test [3]; 0.199 in test [4]; 1.42 in [5]; 2 in [6]. The composite z-score is 1.63 with Lefty1; 0.181 in test [8]; 0.996 in test [10]; -0.0673 in test [15]; 0.709 in test [16]; 2.64 with Torsin-1A (Homo sapiens) [17]. For the same compound, the composite z-score with Torsin-1A (Homo sapiens) [18] came to 1.49; in test [19] it was 2.11. The z-score in test [7] is 1.28; in [9], -1.11 (inactive); in test [11] it was -8.13 (active); in test [12], -0.0417 (inactive); in test [13] it was 23.7 (active); in [14], -0.376 (inactive).
